# Compound activity deposited in PubChem by National Center for Advancing Translational Sciences (NCATS).
# TDP-43 rescue – TDP-43 toxicity inhibition in yeast. yeast TDP-43 toxicity rescue, BacTiter-Glo growth, 24 h. Potency, µM (series often up to 46.1 µM), most hits filed as activators. 45,000 compounds, 0.45% hits. AID 1347073; active means well fitted activation curve with a large enough effect; further: nearly all actives have a fitted effect of over 55% in size
#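 TDP-43-expressing yeast, pregrown in raffinose, seeded at OD600 0.02 in galactose medium with compound for 24 hr at 30 deg C. Growth read by BacTiter-Glo luminescence, so rescue of toxicity appears as activation.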
# Numbers stand for hits; . = inactive. The entries come from a sample that favours hits as a whole.
SMILES,TDP-43 rescue
Cc1csc(NC(=O)c2ccc(COc3ccccc3)o2)n1,17.8µM
O=C(Cc1cccc(F)c1)Nc1ccc2c(c1)CCC2,.
O=C(COC(=O)CCC(=O)c1ccc(Cl)cc1)NCc1ccc(F)cc1,.
COc1cccc(C(=O)N2c3ccc(C)cc3C(C)(c3ccccc3)CC2(C)C)c1 (configuration not stated),.
CCOC(=O)c1c(CC(C)C)csc1NC=O,15.8µM
O=S(=O)(NCc1ccco1)c1ccc2ccccc2c1,11.2µM
CCOc1ccccc1NC(=O)N(Cc1ccc(F)cc1)C1CCN(CC)CC1,.
COc1ccccc1N1CCN(C(=O)c2ccc3[nH]c4c(c3c2)CCCC4)CC1,17.8µM
COc1ccc(OC)c(NC(=O)CSC2=NN3CCCC(=O)N=C3S2)c1,.
Cc1ccc(-c2csc3nc(SCC(N)=O)n(Cc4ccccc4)c(=O)c23)cc1,.
CCc1cc(C(=O)OC)c(NC(=O)CN2CCN(C(=O)C3CCCO3)CC2)s1 (configuration not stated),.
O=C1CC(N2CCSCC2)C(=O)N1c1ccccc1 (configuration not stated),.
Cc1ccccc1Nc1nnc(SCC(=O)NCc2cccs2)s1,.
COc1ccc(C(=O)CC(=O)C(=O)Nc2cccc(C(C)=O)c2)cc1,.
Cc1ccccc1Nc1c(-c2ccccc2O)nc2sccn12,.
CC(NC(=O)Cn1c(=O)oc2cc(S(=O)(=O)N3CCCCCC3)ccc21)c1ccccc1 (configuration not stated),.
COc1ccc(Cl)cc1NC(=S)NCCSc1ccc(C)cc1,12.6µM
CC(=O)Nc1sc(NC(=O)c2ccco2)nc1-c1cccs1,.
COC(=O)c1cc(Sc2cccc(Cl)c2Cl)ccn1,13µM
CCOC(=O)c1c(N)sc(N)c1C(=O)OCC,.
COc1ccc(-c2[nH]ncc2C(=O)NCc2ccc(F)cc2)cc1,.
COc1cccc(C(O)c2nc(-c3ccccc3C)cs2)c1 (configuration not stated),11µM
CCCN(CCC)c1ccc(C2N=C(N)Nc3nc4ccccc4n32)cc1 (configuration not stated),.
COc1cc(CNCc2ccco2)cc(OC)c1O,.
COc1ccc(OC)c(CCNC(=O)C2=C(C)C(=O)OC23CCC(C)CC3)c1 (configuration not stated),.
SMILES,TDP-43 rescue
S=C(Nc1ccc(Cl)cc1)c1nc2ccccc2[nH]1,10µM
Cc1ccc(S(=O)(=O)N2CCCC2C(=O)Nc2ccc(Br)cc2)cc1 (configuration not stated),12.6µM
O=C(c1cc(C2CCCCN2S(=O)(=O)c2ccc(F)cc2F)on1)N1CCOCC1 (configuration not stated),.
CN(Cc1ccccc1)c1oc(-c2ccco2)nc1C#N,14.1µM
COc1ccc(N2CCOCC2)c(NC(=O)c2ccc(Br)o2)c1,15.8µM
Cc1ccc2c(COC(=O)c3ccccc3Cl)cc(=O)oc2c1,.
CCOc1ccc(NC(=O)C2=C(C)C(=O)OC23CCC(C)CC3)cc1 (configuration not stated),13µM
O=C(CSc1ccccc1)Nc1cc(S(=O)(=O)N2CCOCC2)ccc1N1CCOCC1,.
COc1ccccc1-c1nc2cc3ccccc3cc2nc1-c1ccccc1OC,.
CCCN(c1ccccc1CC)S(=O)(=O)c1ccc2c(c1)CC(C)N2C(=O)C1CC1 (configuration not stated),.
C/C(=C\C(=S)Nc1ccccc1)Nc1ccc2ccccc2c1,14µM
COC(=O)c1c(C)nn(-c2ccc(F)cc2)c1-n1cccc1,.
Cc1nc2ccccc2nc1OCC(=O)NCC(F)(F)F,.
Cc1cc(F)ccc1NCc1ccccc1[N+](=O)[O-],.
CCOc1ccccc1NC(=O)c1ccccc1-c1ccccc1,.
COc1ccc(C(=O)c2cc([N+](=O)[O-])ccc2N2CCCC2)cc1,.
N#Cc1nc(-c2ccc(OCc3ccccc3)cc2)oc1NCc1ccco1,.
O=C(O)Cc1sc(Nc2ccc(Cl)cc2)nc1-c1cccs1,.
COc1cc(NC(=O)Cc2cccs2)c(C(=O)O)cc1OC,.
O=C1CC(N2CCN(c3cccc(C(F)(F)F)c3)CC2)C(=O)N1c1ccccc1F (configuration not stated),15.8µM
NS(=O)(=O)c1ccc(CCNC(=O)CSc2ncnc3ccccc23)cc1,.
Cn1c(CCC(=O)OCC(=O)NCC(F)(F)F)nc(=O)c2ccccc21,.
CC(OC(=O)c1cnc2ccccc2n1)c1ccccc1Cl (configuration not stated),.
CC1CN(c2oc(-c3ccco3)nc2C#N)CC(C)O1 (configuration not stated),.
O=C(Cc1ccccc1)Nc1ccc(F)cc1,.
SMILES,TDP-43 rescue
COc1ccc(CNC(=O)CSc2cc(=O)n(C)c3ccccc23)cc1,.
CCCSc1ncc(Cl)c(C(=O)NCc2ccc(C)cc2)n1,.
O=C(O)c1ccccc1C(=O)Nc1ccc(S(=O)(=O)N2CCCC2)cc1,.
Cc1ccc(NC(=O)NCc2cccn2C)cc1C,.
COc1cccc(C(=O)NCCCNC(=O)c2ccccn2)c1,.
CCc1cccc(C)c1NC(=O)CCCSc1nc2ccccc2s1,.
CCCCCOc1ccc(NC(=O)Cn2c(-c3cncs3)nc3ccccc32)cc1,.
COCCc1ccc(OC2(C)CCN(Cc3cccc(OC)c3OC)C2)cc1 (configuration not stated),.
COC(=O)c1cc(OC)c(OC)cc1NC(=O)c1ccc(Br)o1,.
CN(c1ccccc1)S(=O)(=O)c1cccc(C(=O)OCC(=O)NCc2ccc3c(c2)OCO3)c1,.
O=C(COC(=O)c1ccc(Br)cc1)NCC1CCCO1 (configuration not stated),.
Cc1c(Cl)cccc1N(Cc1ccc(C(=O)O)cc1)S(=O)(=O)c1ccccc1,.
O=C(NNC(=S)NC(=O)c1cccc([N+](=O)[O-])c1)c1ccc(Br)cc1,.
CN(Cc1ccc(F)cc1)C(=O)C(c1ccccc1)c1ccccc1,.
COc1ccc([N+](=O)[O-])cc1/C=N/Nc1nn[nH]n1,.
CCCCCCn1nc(C(=O)N(CCCC)c2c(N)n(CCC)c(=O)[nH]c2=O)c2ccccc2c1=O,.
O=C(CSc1nc2cc(Cl)ccc2s1)NCc1ccc2c(c1)OCO2,.
CC(O)(c1ccc(F)c(F)c1)c1nc(-c2ccc(Cl)cc2)cs1 (configuration not stated),.
CC(C)(C)c1ccc(OCC(=O)NNC(=S)NC(=O)c2ccccc2[N+](=O)[O-])c(Br)c1,11.2µM
COc1nc(Nc2cccc([N+](=O)[O-])c2)nc(OC)n1,.
CCN(C(=O)COC(=O)c1ccc[nH]c1=O)c1cccc2ccccc12,.
C/C(=N\Nc1cccc(C(=O)O)c1)c1ccc(Cl)s1,.
CC(C)c1cccc(-c2csc(C(C)(O)c3ccccc3)n2)c1 (configuration not stated),.
COc1ccc(Cl)cc1NC(=O)CSC1=NN2CCCC(=O)N=C2S1,14.1µM
COC(=O)c1ccc(NC(=O)Cn2cnc3c2c(=O)n(C)c(=O)n3C)cc1,.
O=C(NC1CCCCCC1)C(Cc1ccccc1)n1cccc1 (configuration not stated),.
CCCNC(=O)C1(C)CCCN(Cc2ccc3c(c2)OCO3)C1 (configuration not stated),.
CCc1ccc(OCCCSc2nc(-c3ccc(C(C)(C)C)cc3)nc3cc(=O)[nH]n23)cc1,.
